Data from PubChem BioAssay (NCATS).
Records with an inconclusive call do not appear. Activity calls are given as the source filed them. Unless noted, the call rests on the fitted dose curve; in most records, active means well fitted curve in the direction sought with a large enough effect; inconclusive means small, poorly fitted or top-dose-only effect, or another doubt; inactive means no such curve, though single readings can be large; an effect the other way counts as inactive or inconclusive.

Experiments:
[1] = qHTS for differential inhibitors of proliferation of Plasmodium falciparum line Dd2 (AID 1882); details: Potency: Plasmodium falciparum Dd2 proliferation inhibition; further: nearly all actives have a fitted effect of over 65% in size; further: potency means the concentration at half of the fitted maximal effect
How it was run: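 Dd2-infected erythrocytes (0.3% parasitemia, 2.5% hematocrit final) incubated with compound 72 h at 37 C, 5% CO2; lysed with saponin/Triton buffer containing SYBR Green I, incubated overnight in the dark, then read by fluorescence (485/535 nm). Normalized to 0.29 uM artemisinin and DMSO.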

[2] = qHTS for differential inhibitors of proliferation of Plasmodium falciparum line W2 (AID 1883); details: Potency: Plasmodium falciparum W2 proliferation inhibition;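 further: parasites grown with compound for 72 h before lysis and staining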; further: potency means the concentration at half of the fitted maximal effect
[3] = qHTS for differential inhibitors of proliferation of Plasmodium falciparum line HB3 (AID 1886); details: Potency: Plasmodium falciparum HB3 proliferation inhibition;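 further: parasites grown with compound for 72 h before SYBR Green readout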; further: potency means the concentration at half of the fitted maximal effect
[4] = molecular target: ATP-dependent DNA helicase Q1 (Homo sapiens) (UniProt P46063); test: qHTS Validation Assay for Inhibitors of RecQ-Like Dna Helicase 1 (RECQ1) (AID 2353)
Sequence of ATP-dependent DNA helicase Q1 (Homo sapiens) (P46063 whole entry, looked up): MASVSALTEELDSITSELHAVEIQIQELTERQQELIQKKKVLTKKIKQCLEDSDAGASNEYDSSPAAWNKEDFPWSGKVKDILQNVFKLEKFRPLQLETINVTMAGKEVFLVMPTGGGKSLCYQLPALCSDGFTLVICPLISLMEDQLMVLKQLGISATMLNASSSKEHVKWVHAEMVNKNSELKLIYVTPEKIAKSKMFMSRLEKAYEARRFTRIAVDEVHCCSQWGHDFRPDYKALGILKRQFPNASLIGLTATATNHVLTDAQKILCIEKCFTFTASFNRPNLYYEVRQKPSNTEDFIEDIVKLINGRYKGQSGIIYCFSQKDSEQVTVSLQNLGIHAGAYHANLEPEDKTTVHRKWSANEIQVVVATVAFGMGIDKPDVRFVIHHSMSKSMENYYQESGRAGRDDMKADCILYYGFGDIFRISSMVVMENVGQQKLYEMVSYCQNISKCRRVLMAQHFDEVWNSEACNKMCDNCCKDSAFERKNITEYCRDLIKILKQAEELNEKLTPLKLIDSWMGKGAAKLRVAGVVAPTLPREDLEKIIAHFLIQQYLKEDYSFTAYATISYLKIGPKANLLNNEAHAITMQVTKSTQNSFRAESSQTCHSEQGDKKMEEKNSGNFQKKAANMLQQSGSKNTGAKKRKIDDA
How it was run: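 50 nM RECQ1T1 preincubated 15 min with compound in Tris pH 8.0 buffer with MgCl2, DTT, Tween-20 and 2.5 ug/ml poly(dI-dC); started with 200 nM TAMRA/BHQ-2 forked duplex and 2 mM ATP. Unwinding read as fluorescence (525/598 nm), two reads 2 h apart.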

[5] = Cytometric Cell-Based qHTS for Inhibitors of the mTORC1 Signaling Pathway in MEF (Tsc2-/-, p53-/-) Cells (AID 2660);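 further: percent of cells above a phospho-rpS6 to PI ratio cutoff in each well; series mostly up to about 38 µM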
How it was run: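 Immunofluorescence qHTS of rpS6 Ser235/236 phosphorylation: MEFs (Tsc2-/-, p53-/-) treated 24 h, 37 C, in DMEM + 10% FBS. Alexa-488 signal normalized to PI count, referenced to rapamycin (7.5 nM) and DMSO; PI cell number recorded for viability.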

[6] = High Content Imaging Cell-Based qHTS for Inhibitors of the mTORC1 Signaling Pathway in MEF (Tsc2-/-, p53-/-) Cells (AID 2666);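 further: percent of cells scored positive for phospho-rpS6 Ser235/236 immunostaining by imaging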; further: potency means the concentration at half of the fitted maximal effect
How it was run: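 Phospho-rpS6 (Ser235/236) immunofluorescence, normalized and scored as % positive cells using rapamycin and DMSO controls, was read in empty-vector Tsc2-/-, p53-/- MEFs after 24 h compound exposure at 37 C; propidium iodide counted cells.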

[7] = qHTS Assay for Modulators of Human Peripheral Myelin Protein 22 (PMP22) Expression/Activity (AID 1967; active means well fitted curve in the direction sought with a large enough effect in the signal ratio; the % refers to the signal ratio)
How it was run: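 Mouse MSC80 Schwann cells carrying Pmp22 promoter–green click beetle luciferase plus EF-alpha–red luciferase control, dosed 24 h at 37 °C. Dual-filter luminescence, overlap-corrected; %Activity from green/red ratio normalised to untreated cells, concentration-response curves fitted.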

[8] = molecular target: Ferritin light chain (Equus caballus) (UniProt P02791); test: qHTS Validation Assay for Identification of Novel General Anesthetics (AID 2323); further: series mostly up to about 77 µM
Sequence of Ferritin light chain (Equus caballus) (P02791 2-175 limits assumed): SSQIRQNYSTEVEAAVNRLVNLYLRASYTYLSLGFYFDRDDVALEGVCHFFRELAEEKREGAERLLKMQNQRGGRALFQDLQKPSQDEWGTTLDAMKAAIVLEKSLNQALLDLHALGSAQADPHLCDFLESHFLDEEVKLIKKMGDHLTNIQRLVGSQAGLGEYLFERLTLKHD
How it was run: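 Horse-spleen apoferritin (10 uM) in PBS with 50% saturated 1-aminoanthracene; compounds pin-transferred, 10 min at room temperature. Fluorescence read at 380/535 nm, normalized to free 1-AMA and 1-AMA/apoferritin values; four-parameter Hill fit.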

[9] = qHTS Assay for Identification of Small Molecule Inducers of Hypoxia Response (AID 2120; active means well fitted curve in the direction sought with a large enough effect in the signal ratio, with a control signal flat, not every such curve was filed as active; the % refers to the signal ratio)
How it was run: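 HRE-bla ME-180 cells in Opti-MEM with 0.5% dialyzed FBS, pre-plated 4-5 h, then compound titration for 17 h at 37 degrees Celsius. CCF4 loaded 2.5 h at room temperature; 460/530 nm ratio gave %Activity and AC50 for induction.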

[10] = molecular target: RecQ-like DNA helicase BLM (Homo sapiens) (UniProt P54132); test: qHTS Validation Assay for Inhibitors of Bloom's syndrome helicase (BLM) (AID 2364); further: potency means the concentration at half of the fitted maximal effect
Sequence of RecQ-like DNA helicase BLM (Homo sapiens) (P54132 whole entry, looked up): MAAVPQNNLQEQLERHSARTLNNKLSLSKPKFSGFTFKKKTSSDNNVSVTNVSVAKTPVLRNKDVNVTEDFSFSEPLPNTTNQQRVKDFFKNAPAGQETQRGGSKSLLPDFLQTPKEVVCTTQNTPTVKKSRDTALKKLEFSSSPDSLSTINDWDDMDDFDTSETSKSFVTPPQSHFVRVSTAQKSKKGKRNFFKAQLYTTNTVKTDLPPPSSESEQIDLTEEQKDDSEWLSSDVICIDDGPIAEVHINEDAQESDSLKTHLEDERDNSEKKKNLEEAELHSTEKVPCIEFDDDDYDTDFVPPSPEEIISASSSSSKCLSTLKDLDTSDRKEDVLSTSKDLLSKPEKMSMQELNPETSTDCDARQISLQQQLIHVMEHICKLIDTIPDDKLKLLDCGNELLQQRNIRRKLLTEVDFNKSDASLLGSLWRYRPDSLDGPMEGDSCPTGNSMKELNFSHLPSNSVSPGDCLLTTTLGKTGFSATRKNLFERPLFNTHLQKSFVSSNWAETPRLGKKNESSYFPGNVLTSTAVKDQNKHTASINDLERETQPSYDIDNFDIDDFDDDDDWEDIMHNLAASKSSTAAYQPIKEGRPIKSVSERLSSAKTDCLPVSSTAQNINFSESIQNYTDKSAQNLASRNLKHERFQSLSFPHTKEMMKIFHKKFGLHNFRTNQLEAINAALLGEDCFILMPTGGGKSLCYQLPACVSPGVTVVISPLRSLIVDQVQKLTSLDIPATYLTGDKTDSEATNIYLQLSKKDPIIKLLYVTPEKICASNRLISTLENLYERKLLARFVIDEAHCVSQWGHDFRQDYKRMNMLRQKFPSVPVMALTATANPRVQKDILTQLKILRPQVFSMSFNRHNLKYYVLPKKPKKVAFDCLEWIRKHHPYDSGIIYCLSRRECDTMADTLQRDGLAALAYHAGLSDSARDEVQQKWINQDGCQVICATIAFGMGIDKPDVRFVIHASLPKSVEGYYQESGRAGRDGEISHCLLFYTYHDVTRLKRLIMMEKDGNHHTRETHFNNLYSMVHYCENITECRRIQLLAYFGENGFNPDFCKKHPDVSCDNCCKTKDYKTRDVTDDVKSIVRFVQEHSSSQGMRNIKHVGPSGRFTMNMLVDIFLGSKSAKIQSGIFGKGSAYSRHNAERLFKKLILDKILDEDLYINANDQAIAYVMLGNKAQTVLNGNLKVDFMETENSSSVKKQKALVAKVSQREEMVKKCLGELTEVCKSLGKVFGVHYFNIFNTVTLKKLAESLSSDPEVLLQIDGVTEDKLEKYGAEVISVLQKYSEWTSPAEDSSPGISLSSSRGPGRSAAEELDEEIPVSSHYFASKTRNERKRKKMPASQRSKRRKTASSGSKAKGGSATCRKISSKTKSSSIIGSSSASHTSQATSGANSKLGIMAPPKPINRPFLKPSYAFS
How it was run: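 50 nM BLM preincubated 15 min at room temperature with compound in pH 8.0 Tris buffer containing 2.5 ug/ml poly(dI-dC); started with 200 nM TAMRA/BHQ-2 forked duplex and 2 mM ATP (final). Unwinding read as TAMRA fluorescence increase, two reads 2 h apart.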

Measured: Potency

Clc1ccccc1C(c1ccccc1)(c1ccccc1)n1ccnc1
active: [1] 1.78 µM | [2] 0.355 µM | [3] 0.316 µM
inactive: [4] | [5] | [6]

CN(C)c1nc(N(C)C)nc(N(C)C)n1
not listed: [1] | [9] | [10]
inactive: all other assays above

CCCCc1oc2ccccc2c1C(=O)c1cc(I)c(OCCN(CC)CC)c(I)c1
active: [1] 6.31 µM | [2] 2.24 µM | [3] 3.98 µM
inactive: [4] | [5]

N[C@@H](Cc1c[nH]c2ccc(O)cc12)C(=O)O
not listed: [7] | [8] | [10]
inactive: all other assays above

CC1COc2c(N3CCN(C)CC3)c(F)cc3c(=O)c(C(=O)O)cn1c23 (stereo not given)
active: [2] 14.1 µM
not listed: [3] | [8] | [9]
inactive: all other assays above

O=C1N(c2ccccc2)c2ccccc2C1(Cc1ccncc1)Cc1ccncc1
active: [2] 10 µM | [3] 11.2 µM
inactive: [7] | [8] | [4] | [10] | [5]

NCCS(=O)(=O)O
inactive: [2] | [3] | [7] | [4] | [5] | [6]

Cn1c(=O)c2c(ncn2C)n(C)c1=O
inactive: [2] | [3] | [9] | [4] | [10] | [5]

CN1C(C(=O)Nc2ccccn2)=C(O)c2ccccc2S1(=O)=O
inactive: [1] | [3] | [8] | [4] | [5]
active: [2] 10 µM

CCCNCC(O)COc1ccccc1C(=O)CCc1ccccc1 (stereo not given)
inactive: [4] | [10] | [5] | [6]
active: [1] 1 µM | [2] 0.316 µM | [3] 1 µM

CC(C)C(=O)Nc1ccc([N+](=O)[O-])c(C(F)(F)F)c1
inactive: [1] | [4] | [10] | [5] | [6]

Nc1ccn([C@H]2CC[C@@H](CO)O2)c(=O)n1
not listed: [7] | [9] | [10]
inactive: all other assays above

CCC1(C)CC(=O)NC1=O (stereo not given)
not listed: [6] | [7] | [9]
inactive: all other assays above

COc1ccccc1OCC(O)CN1CCN(CC(=O)Nc2c(C)cccc2C)CC1 (stereo not given)
inactive: [1] | [3] | [4] | [5]

Nc1nnc(-c2cccc(Cl)c2Cl)c(N)n1
inactive: [1] | [2] | [3] | [4] | [5] | [6]

CN(C)CCC=C1c2ccccc2C=Cc2ccccc21
inactive: [8] | [4] | [10] | [5]
active: [2] 5.01 µM | [3] 12.6 µM

CC[N+](CC)(CC)CCOc1cccc(OCC[N+](CC)(CC)CC)c1OCC[N+](CC)(CC)CC
inactive: [1] | [2] | [3] | [4] | [10] | [5]

COc1cc2nc(N3CCN(C(=O)c4ccco4)CC3)nc(N)c2cc1OC
inactive: [8] | [4] | [10] | [5] | [6]
active: [2] 5.01 µM | [3] 10 µM

CNCCCC12CCC(c3ccccc31)c1ccccc12
inactive: [4] | [10] | [6]
active: [1] 11.2 µM | [2] 5.01 µM

CC(C)(Oc1ccc(C2CC2(Cl)Cl)cc1)C(=O)O (stereo not given)
not listed: [7] | [9] | [10]
inactive: all other assays above

NCCc1cnc[nH]1
inactive: [1] | [2] | [3] | [7] | [4] | [5]

NC(=O)OCC(COC(N)=O)c1ccccc1
not listed: [7] | [8] | [9]
inactive: all other assays above

COc1ccc2[nH]cc(CCNC(C)=O)c2c1
inactive: [1] | [2] | [3] | [4] | [5]

COc1ccc(C2CNC(=O)C2)cc1OC1CCCC1 (stereo not given)
inactive: [1] | [3] | [7] | [4] | [5] | [6]

COc1nc(C)nc(Cl)c1NC1=NCCN1
inactive: [1] | [3] | [8] | [4] | [5]

CCOC(=O)Nc1ccc(NCc2ccc(F)cc2)nc1N
inactive: [8] | [4] | [5]
active: [1] 11.2 µM | [2] 2 µM | [3] 2.82 µM | [10] 28.2 µM

CN1CCC(=C2c3ccccc3C=Cc3ccccc32)CC1
active: [1] 5.01 µM | [2] 2.82 µM | [3] 11.2 µM
not listed: [7] | [9]
inactive: all other assays above

O=c1c(-c2ccc(O)cc2)coc2cc(O)cc(O)c12
inactive: [1] | [3] | [9] | [4] | [5] | [6]

CN(C)CCOC(c1ccccc1)c1ccccc1
inactive: [3] | [8] | [4] | [10] | [5]
active: [1] 3.98 µM | [2] 1 µM

CCC1(c2ccccc2)C(=O)NCNC1=O
inactive: [2] | [3] | [8] | [4] | [10] | [5]

Cn1ccc2cc3c(cc21)CCN3C(=O)Nc1cccnc1
active: [2] 10 µM | [3] 12.6 µM
inactive: [4] | [5] | [6]

NC12CC3CC(CC(C3)C1)C2
inactive: [3] | [4] | [5] | [6]
active: [2] 6.31 µM

NC(=O)NO
inactive: [2] | [3] | [4] | [5] | [6]

CC(CCc1ccc(O)cc1)NCCc1ccc(O)c(O)c1 (stereo not given)
active: [2] 10 µM | [3] 12.6 µM
inactive: [4] | [10] | [5]

Cn1cnc2c1c(=O)[nH]c(=O)n2C
not listed: [1] | [7] | [9]
inactive: all other assays above

O=C(c1ccc(OCCN2CCCCC2)cc1)c1c(-c2ccc(O)cc2)sc2cc(O)ccc12
inactive: [4]
active: [2] 3.16 µM | [3] 3.16 µM

Nc1c2c(nc3ccccc13)CCCC2
inactive: [4] | [10] | [5] | [6]
active: [2] 5.62 µM | [3] 12.6 µM

Clc1ccc2c(c1)C(N1CCNCC1)=Nc1ccccc1O2
active: [2] 5.62 µM | [3] 11.2 µM
inactive: [4] | [10] | [6]

CC(C)Cc1ccc(C(C)C(=O)O)cc1 (stereo not given)
inactive: [2] | [3] | [4] | [5]

NCCCCCC(=O)O
inactive: [2] | [3] | [10] | [5] | [6]

CN(C)CCCN1c2ccccc2CCc2ccc(Cl)cc21
inactive: [4] | [10] | [5] | [6]
active: [2] 5.01 µM | [3] 10 µM

COc1cc2nc(N3CCN(C(=O)C4COc5ccccc5O4)CC3)nc(N)c2cc1OC (stereo not given)
inactive: [8] | [4] | [10] | [5] | [6]
active: [2] 1.12 µM | [3] 2.82 µM

CCOC(=O)C(C)(C)Oc1ccc(Cl)cc1
inactive: [2] | [3] | [4] | [10] | [5] | [6]

CC12CC3CC(C)(C1)CC(N)(C3)C2
active: [2] 2.24 µM
inactive: [8] | [4] | [5] | [6]

COc1ccccc1N1CCN(CC(O)COc2cccc3ccccc23)CC1 (stereo not given)
active: [2] 10 µM | [3] 12.6 µM
inactive: [8] | [4] | [10] | [6]

O=C(c1ccc(F)cc1)C1CCN(CCn2c(=O)[nH]c3ccccc3c2=O)CC1
inactive: [4] | [10] | [5] | [6]
active: [2] 1.58 µM | [3] 3.98 µM

CN1CCN(CCCN2c3ccccc3Sc3ccc(Cl)cc32)CC1
active: [2] 4.47 µM | [3] 12.6 µM
inactive: [4] | [10]

CN1CCN2c3ccccc3Cc3ccccc3C2C1 (stereo not given)
inactive: [4] | [5] | [6]
active: [2] 5.62 µM | [3] 12.6 µM

CCOC(=O)c1ncn2c1CN(C)C(=O)c1cc(F)ccc1-2
inactive: [2] | [3] | [4] | [5]

O=C(C1CCCCC1)N1CC(=O)N2CCc3ccccc3C2C1 (stereo not given)
active: [2] 12.6 µM
inactive: [4] | [5]

CC(C)NCC(O)COc1ccc(CCOCC2CC2)cc1 (stereo not given)
active: [2] 7.08 µM
inactive: [3] | [4] | [5] | [6]

Cc1cc(C(C)(C)C)c(O)c(C)c1CC1=NCCN1
inactive: [4] | [5]
active: [2] 12.6 µM

O=C(Nc1ccc([N+](=O)[O-])cc1Cl)c1cc(Cl)ccc1O
inactive: [4] | [5]
active: [2] 0.794 µM | [3] 0.794 µM

OCCN(CCO)c1nc(N2CCCCC2)c2nc(N(CCO)CCO)nc(N3CCCCC3)c2n1
inactive: [4] | [5] | [6]
active: [2] 2.82 µM | [3] 3.55 µM

Fc1ccc([C@@H]2CCNC[C@H]2COc2ccc3c(c2)OCO3)cc1
active: [2] 3.55 µM | [3] 7.08 µM | [6] 2.93 µM
inactive: [4] | [10]

CN1CCC(=C2c3ccccc3CC(=O)c3sccc32)CC1
inactive: [4] | [10] | [5]
active: [2] 0.891 µM | [3] 10 µM

Cn1c(=O)c2[nH]cnc2n(C)c1=O
inactive: [2] | [3] | [4] | [10] | [5] | [6]

Cc1ccc(C(=O)Nc2ccc(S(=O)(=O)O)c3cc(S(=O)(=O)O)cc(S(=O)(=O)O)c23)cc1NC(=O)c1cccc(NC(=O)Nc2cccc(C(=O)Nc3cc(C(=O)Nc4ccc(S(=O)(=O)O)c5cc(S(=O)(=O)O)cc(S(=O)(=O)O)c45)ccc3C)c2)c1
active: [2] 12.6 µM
inactive: [8] | [10] | [5]

Nc1nc2c(ncn2COC(CO)CO)c(=O)[nH]1
inactive: [2] | [3] | [4] | [5]

CN(Cc1cnc2nc(N)nc(N)c2n1)c1ccc(C(=O)N[C@@H](CCC(=O)O)C(=O)O)cc1
inactive: [4] | [5]
active: [2] 0.0398 µM | [3] 0.0708 µM
